Results filed as inconclusive are left out. Where a call stands in place of a potency, no number is given. The source made the active and inactive calls. Unless noted, calls follow the shape of the dose curve; as a rule, active = well fitted curve in the direction sought with a large enough effect; inconclusive = small, poorly fitted or top-dose-only effect, or another doubt; inactive = no such curve, though single readings can be large; an effect the other way counts as inactive or inconclusive.
Legend:
[1] = molecular target: alpha-glucosidase (Oryza sativa, rice) (UniProt Q653V4); assay: Counterscreen for Glucocerebrosidase Inhibitors: qHTS Assay for Rice alpha-Glucosidase at pH 5.0 (AID 997)
How it was run: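 Endpoint fluorogenic assay at pH 5.0: compounds (0.7 nM to 77 uM) titrated against 4 nM rice enzyme and 400 uM 4-MU-alpha-glucoside for 20 min at room temperature; NaOH/glycine stop, read ex 365/em 440 nm, Hill-fitted AC50.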

[2] = qHTS Assay for Lipid Storage Modulators (AID 1519; calls by dose curve); details: Drosophila S3 cells, BODIPY lipid droplet/cell ratio, laser cytometry, cells loaded with oleic acid; for activity change, negative = inhibition: at 57.5 µM (top of the series)
How it was run: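 Cells seeded at 5,000 per well were treated with compounds over a concentration series and loaded with oleic acid (400 uM, as added). Lipid droplet fluorescence (488 nm excitation, 500-530 nm channel) was read by laser-scanning cytometry and normalized to 20 uM Triacsin C.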

[3] = molecular target: DNA repair nuclease/redox regulator APEX1 (Homo sapiens) (UniProt P27695); assay: qHTS Validation Assay for Inhibitors of the Human Apurinic/apyrimidinic Endonuclease 1 (APE1) (AID 1705; also: potency is read from the fitted curve at half-maximal effect;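 as to activity change, negative = inhibition: TAMRA fluorescence gain over two minutes as APE1 cuts a quenched THF abasic duplex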)
How it was run: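 Read-out: TAMRA fluorescence (525 nm ex, 598 nm em) from cleavage of a quenched THF abasic-site duplex, 50 nM final; activity taken as intensity change between third and first of three reads 60 s apart.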

[4] = Counterscreen for APE1 Inhibitors: Fluorescent Dye Displacement Validation Assay (AID 1707)
How it was run: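 Counterscreen flags promiscuous DNA binders: compounds displacing ThO from duplex DNA (abasic THF site, 50 nM) reduce 540 nm emission (480 nm excitation). ThO 250 nM final; Tris-HCl pH 7.5 with NaCl, MgCl2 and Tween-20.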

[5] = molecular target: Endonuclease 4 (Escherichia coli (strain K12)) (UniProt P0A6C1); assay: Counterscreen for APE1 Inhibitors: qHTS Validation Assay for Inhibitors of Endonuclease IV (AID 1708)
How it was run: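 Conditions: 2 nM enzyme, 50 nM TAMRA/BHQ-2 substrate, pH 7.5 Tris buffer with 2 mM MgCl2, RT. Compound preincubation 15 min; readout three fluorescence reads 60 s apart, third-minus-first.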

[6] = qHTS for differential inhibitors of proliferation of Plasmodium falciparum line 7G8 (AID 1815);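 also: parasite growth measured after three days of incubation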; also: potency is read from the fitted curve at half-maximal effect
[7] = qHTS for differential inhibitors of proliferation of Plasmodium falciparum line GB4 (AID 1816); details: Potency: Plasmodium falciparum GB4 proliferation inhibition;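 also: parasite growth measured after 72 h incubation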; also: potency is read from the fitted curve at half-maximal effect
[8] = qHTS for differential inhibitors of proliferation of Plasmodium falciparum line 3D7 (AID 1876); also: potency is read from the fitted curve at half-maximal effect
[9] = qHTS for differential inhibitors of proliferation of Plasmodium falciparum line D10 (AID 1877);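 also: parasites grown with compound for 72 h before DNA staining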; also: potency is read from the fitted curve at half-maximal effect
[10] = qHTS for differential inhibitors of proliferation of Plasmodium falciparum line Dd2 (AID 1882); details: Potency: Plasmodium falciparum Dd2 proliferation inhibition; also: nearly all actives have a fitted effect of over 65% in size; also: potency is read from the fitted curve at half-maximal effect
How it was run: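 SYBR Green DNA fluorescence (ex 485, em 535 nm) after overnight lysis quantifies parasite growth; compound exposure lasted 72 h at 37 C on infected red cells at 2.5% hematocrit, 0.3% parasitemia (final). Artemisinin 0.29 uM and vehicle wells define normalization.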

[11] = qHTS for differential inhibitors of proliferation of Plasmodium falciparum line HB3 (AID 1886); details: Potency: Plasmodium falciparum HB3 proliferation inhibition;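 also: parasites grown with compound for 72 h before SYBR Green readout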; also: potency is read from the fitted curve at half-maximal effect
[12] = qHTS Assay for Modulators of Human Peripheral Myelin Protein 22 (PMP22) Expression/Activity (AID 1967; active = well fitted curve in the direction sought with a large enough effect in the signal ratio; the % refers to the signal ratio)
How it was run: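 Mouse MSC80 Schwann line, Pmp22 promoter–CBG68 reporter, EF-alpha–CBR internal control. 24h compound exposure, 37 °C/5% CO2, DMEM + 10% FBS. Readout: corrected green/red luminescence ratio, normalized to untreated cells; concentration-response curves fitted and classified.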

[13] = molecular target: Ferritin light chain (Equus caballus) (UniProt P02791); assay: qHTS Validation Assay for Identification of Novel General Anesthetics (AID 2323)
How it was run: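 10 uM horse-spleen apoferritin + 1-AMA (50% saturated, PBS); cpd pin-transferred, 10 min RT. Ex 380/Em 535 nm endpoint. Activity normalized between free 1-AMA and 1-AMA/apoferritin; 4-parameter Hill fit of concentration-response.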

[14] = molecular target: ATP-dependent DNA helicase Q1 (Homo sapiens) (UniProt P46063); assay: qHTS Validation Assay for Inhibitors of RecQ-Like Dna Helicase 1 (RECQ1) (AID 2353)
How it was run: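 RECQ1T1 50 nM; forked duplex (20 bp + 30-nt ss tails) 200 nM, ATP 2 mM final; pH 8.0, 2 mM MgCl2, 2.5 ug/ml poly(dI-dC); 15 min compound preincubation; discontinuous kinetic read over 2 h at RT.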

[15] = molecular target: RecQ-like DNA helicase BLM (Homo sapiens) (UniProt P54132); assay: qHTS Validation Assay for Inhibitors of Bloom's syndrome helicase (BLM) (AID 2364); also: potency is read from the fitted curve at half-maximal effect
How it was run: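 50 nM BLM preincubated 15 min at room temperature with compound in pH 8.0 Tris buffer containing 2.5 ug/ml poly(dI-dC); started with 200 nM TAMRA/BHQ-2 forked duplex and 2 mM ATP (final). Unwinding read as TAMRA fluorescence increase, two reads 2 h apart.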

[16] = qHTS for differential inhibitors of proliferation of Plasmodium falciparum line W2 (AID 1883); details: Potency: Plasmodium falciparum W2 proliferation inhibition;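 also: parasites grown with compound for 72 h before lysis and staining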; also: potency is read from the fitted curve at half-maximal effect
[17] = measured here: cell count channel max response
[18] = measured here: lipid channel max response

ATP-dependent DNA helicase Q1 (Homo sapiens), sequence (P46063 whole entry, looked up): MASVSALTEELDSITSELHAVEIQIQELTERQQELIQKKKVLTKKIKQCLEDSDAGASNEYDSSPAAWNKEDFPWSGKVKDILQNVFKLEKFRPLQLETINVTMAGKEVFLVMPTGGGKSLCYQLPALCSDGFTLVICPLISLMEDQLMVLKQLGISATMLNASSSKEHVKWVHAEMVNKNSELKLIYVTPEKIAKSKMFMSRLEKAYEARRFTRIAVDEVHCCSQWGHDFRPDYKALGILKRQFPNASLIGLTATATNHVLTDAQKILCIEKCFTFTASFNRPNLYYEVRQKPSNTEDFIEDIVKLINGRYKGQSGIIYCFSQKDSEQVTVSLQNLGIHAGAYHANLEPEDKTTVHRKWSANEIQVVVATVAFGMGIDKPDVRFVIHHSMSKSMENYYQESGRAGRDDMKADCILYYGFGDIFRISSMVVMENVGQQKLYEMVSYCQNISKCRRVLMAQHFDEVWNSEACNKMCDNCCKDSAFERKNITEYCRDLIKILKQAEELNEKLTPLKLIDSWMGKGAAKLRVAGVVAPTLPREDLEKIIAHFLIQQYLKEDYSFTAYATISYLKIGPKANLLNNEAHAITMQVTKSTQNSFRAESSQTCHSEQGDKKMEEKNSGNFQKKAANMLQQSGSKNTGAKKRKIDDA
RecQ-like DNA helicase BLM (Homo sapiens), sequence (P54132 whole entry, looked up): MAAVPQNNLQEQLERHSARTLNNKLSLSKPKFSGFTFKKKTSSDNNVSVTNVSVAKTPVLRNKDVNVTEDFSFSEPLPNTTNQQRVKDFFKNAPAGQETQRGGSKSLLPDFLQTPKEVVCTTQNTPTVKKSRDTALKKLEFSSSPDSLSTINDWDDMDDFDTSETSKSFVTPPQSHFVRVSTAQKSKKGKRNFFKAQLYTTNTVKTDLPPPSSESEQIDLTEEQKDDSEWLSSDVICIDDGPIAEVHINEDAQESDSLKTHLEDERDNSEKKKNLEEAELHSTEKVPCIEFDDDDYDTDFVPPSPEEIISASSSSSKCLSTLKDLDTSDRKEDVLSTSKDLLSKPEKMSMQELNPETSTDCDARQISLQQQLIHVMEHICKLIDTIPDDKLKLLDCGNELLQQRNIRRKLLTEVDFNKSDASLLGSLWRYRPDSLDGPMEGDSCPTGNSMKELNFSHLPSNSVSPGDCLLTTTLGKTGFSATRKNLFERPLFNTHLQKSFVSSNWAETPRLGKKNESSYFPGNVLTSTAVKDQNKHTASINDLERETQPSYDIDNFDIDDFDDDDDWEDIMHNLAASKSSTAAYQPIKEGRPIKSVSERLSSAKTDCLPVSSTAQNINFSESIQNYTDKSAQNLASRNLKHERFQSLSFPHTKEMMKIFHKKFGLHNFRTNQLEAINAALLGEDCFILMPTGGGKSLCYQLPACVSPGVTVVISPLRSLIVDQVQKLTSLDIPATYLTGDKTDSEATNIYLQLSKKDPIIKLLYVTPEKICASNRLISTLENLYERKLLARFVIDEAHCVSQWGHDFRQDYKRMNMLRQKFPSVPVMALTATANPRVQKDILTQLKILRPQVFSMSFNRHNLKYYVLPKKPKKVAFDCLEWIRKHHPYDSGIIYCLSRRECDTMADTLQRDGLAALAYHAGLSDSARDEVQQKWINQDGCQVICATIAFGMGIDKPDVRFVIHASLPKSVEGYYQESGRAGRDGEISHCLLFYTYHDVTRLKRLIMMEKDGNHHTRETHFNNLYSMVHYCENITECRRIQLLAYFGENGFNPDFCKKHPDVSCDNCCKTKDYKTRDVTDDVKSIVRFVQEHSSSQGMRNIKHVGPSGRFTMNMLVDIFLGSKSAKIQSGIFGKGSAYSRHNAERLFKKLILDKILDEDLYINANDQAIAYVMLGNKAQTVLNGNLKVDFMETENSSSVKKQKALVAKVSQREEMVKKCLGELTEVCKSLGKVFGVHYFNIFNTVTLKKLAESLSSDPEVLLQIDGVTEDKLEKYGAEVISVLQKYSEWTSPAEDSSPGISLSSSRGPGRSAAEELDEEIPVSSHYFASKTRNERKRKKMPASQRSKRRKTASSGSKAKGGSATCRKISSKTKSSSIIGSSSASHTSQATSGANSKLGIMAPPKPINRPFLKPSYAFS
DNA repair nuclease/redox regulator APEX1 (Homo sapiens), sequence (P27695 whole entry, looked up): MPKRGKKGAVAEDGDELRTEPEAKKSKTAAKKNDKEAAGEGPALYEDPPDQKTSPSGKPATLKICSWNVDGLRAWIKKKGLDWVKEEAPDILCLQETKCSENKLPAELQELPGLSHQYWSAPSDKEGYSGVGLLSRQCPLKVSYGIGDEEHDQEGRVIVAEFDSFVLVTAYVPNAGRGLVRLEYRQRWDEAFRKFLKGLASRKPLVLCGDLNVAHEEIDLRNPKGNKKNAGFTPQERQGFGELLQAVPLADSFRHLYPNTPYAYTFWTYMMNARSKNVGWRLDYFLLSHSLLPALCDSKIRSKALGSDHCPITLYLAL
Ferritin light chain (Equus caballus), sequence (P02791 2-175 limits assumed): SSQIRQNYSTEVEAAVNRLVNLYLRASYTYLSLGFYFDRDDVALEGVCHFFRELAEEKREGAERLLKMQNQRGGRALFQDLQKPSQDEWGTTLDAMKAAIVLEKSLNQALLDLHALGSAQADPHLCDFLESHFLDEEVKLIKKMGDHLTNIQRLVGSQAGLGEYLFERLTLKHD

Structure (SMILES) | outcome [1] | activity change, negative = inhibition [2] | max response [2, 17] [%] | max response [2, 18] [%] | Potency [3] | Potency [4] | Potency [5] | Potency [6] | Potency [7] | Potency [8] | Potency [9] | Potency [10] | Potency [11] | outcome [12] | Potency [13] | Potency [14] | Potency [15] | Potency [16]
N=C(N)SCCc1cnc[nH]1 | inactive | 2.03% (inactive) | 1.98 | 5.06 | inactive | inactive | inactive | inactive | inactive | inactive | inactive | inactive | inactive | inactive | inactive | inactive | inactive | –
CCN1C(=O)C=CC1=O | inactive | 0.136% (inactive) | -19.7 | -18.9 | inactive | inactive | inactive | inactive | inactive | inactive | inactive | inactive | inactive | – | inactive | inactive | – | inactive
CNCCNS(=O)(=O)c1cccc2cnccc12 | inactive | 0.292% (inactive) | 5.66 | 5.52 | inactive | inactive | inactive | inactive | inactive | inactive | inactive | – | inactive | – | inactive | inactive | inactive | –
N[C@@H](Cc1c[nH]c2ccccc12)C(=O)O | inactive | 1.05% (inactive) | 61.2 | 63.3 | inactive | inactive | inactive | 11.2 µM (active) | – | – | – | inactive | – | – | inactive | inactive | – | –
CN1CCc2cc(Cl)c(O)cc2[C@@H](c2ccccc2)C1 | – | 0.829% (inactive) | 25.8 | 26.8 | – | – | – | – | – | – | – | – | – | – | – | – | – | –
CC(C)(CO)Cc1cc(C(C)(C)C)c(O)c(C(C)(C)C)c1 | inactive | -0.753% (inactive) | -30.7 | -34 | inactive | inactive | – | – | – | 3.98 µM (active) | – | inactive | – | – | – | inactive | – | 10 µM (active)
CCCCOC(=O)NS(=O)(=O)c1sc(CC(C)C)cc1-c1ccc(Cn2c(CC)nc3c(C)cc(C)nc32)cc1 | inactive | -0.147% (inactive) | 28.5 | 27.6 | – | inactive | – | 7.08 µM (active) | 8.91 µM (active) | 11.2 µM (active) | 11.2 µM (active) | – | 12.6 µM (active) | – | inactive | inactive | – | 7.94 µM (active)
CCCn1c(=O)c2[nH]c(C3CCCC3)nc2n(CCC)c1=O | inactive | 7.3% (inactive) | 9.56 | 17.6 | inactive | inactive | inactive | – | – | – | – | inactive | inactive | – | inactive | inactive | inactive | –
CC(C)(C)c1cc(/C=C(\C#N)C(N)=S)cc(C(C)(C)C)c1O | inactive | – | – | – | – | inactive | inactive | 7.94 µM (active) | 7.94 µM (active) | 4.47 µM (active) | 8.91 µM (active) | 8.91 µM (active) | 6.31 µM (active) | – | – | inactive | – | 2.82 µM (active)
COc1ccccc1N1CCN(CCN(C(=O)c2ccc(F)cc2)c2ccccn2)CC1 | inactive | – | – | – | inactive | – | inactive | – | – | – | – | – | – | – | inactive | inactive | – | 8.91 µM (active)
CCn1c(=O)[nH]c2cc(Cl)c(Cl)cc21 | inactive | – | – | – | inactive | inactive | inactive | inactive | inactive | inactive | inactive | – | inactive | – | inactive | inactive | – | inactive
NCC(O)C1CCCCCCC1 (centres undefined) | – | – | – | – | inactive | – | inactive | 12.6 µM (active) | 5.62 µM (active) | inactive | inactive | 8.91 µM (active) | inactive | – | inactive | inactive | – | 3.16 µM (active)
Nc1ncnc2c1c(-c1ccc(Oc3ccccc3)cc1)cn2C1CCCC1 | inactive | – | – | – | inactive | inactive | – | 4.47 µM (active) | 2.51 µM (active) | 10 µM (active) | 12.6 µM (active) | 7.94 µM (active) | 12.6 µM (active) | – | – | inactive | – | 3.55 µM (active)
CC(/C=C/c1cccc(Oc2ccc(F)cc2)c1)N(O)C(N)=O (centres undefined) | – | – | – | – | inactive | inactive | inactive | – | – | – | – | – | – | – | – | inactive | – | 10 µM (active)
COc1ccc2c(c1)CCC1C2CC[C@@]2(C)C1CC[C@@H]2NCCCCCCN1C(=O)C=CC1=O (some centres undefined) | – | – | – | – | inactive | inactive | inactive | inactive | inactive | inactive | inactive | inactive | inactive | inactive | inactive | inactive | inactive | inactive
CC(=O)[C@H]1CCC2C3CC=C4C[C@@H](OS(=O)(=O)O)CC[C@]4(C)C3CC[C@@]21C (some centres undefined) | – | – | – | – | inactive | inactive | inactive | inactive | inactive | inactive | inactive | – | inactive | – | inactive | inactive | inactive | inactive
N=C(N)c1ccc(OCCCCCOc2ccc(C(=N)N)cc2)cc1 (tested in a mixture with another compound) | inactive | – | – | – | inactive | inactive | inactive | 0.282 µM (active) | 0.251 µM (active) | 0.0891 µM (active) | 0.199 µM (active) | 1 µM (active) | 0.224 µM (active) | – | inactive | inactive | inactive | 0.355 µM (active)
O=C(c1ccc2c(c1)OCCO2)N1CCCCC1 | – | – | – | – | – | – | – | – | – | – | – | inactive | – | inactive | – | – | inactive | –
CCCCCCCCCCCCCCSCC(=O)O | inactive | – | – | – | inactive | inactive | inactive | inactive | inactive | inactive | inactive | – | inactive | inactive | – | inactive | – | inactive
O=C1Cc2c([nH]c3ccc(Br)cc23)-c2ccccc2N1 | inactive | – | – | – | inactive | inactive | – | 8.91 µM (active) | 10 µM (active) | 11.2 µM (active) | 11.2 µM (active) | – | 12.6 µM (active) | – | inactive | inactive | – | 10 µM (active)
Nc1ncnc2c1ncn2C1CCCC1 | inactive | – | – | – | inactive | inactive | inactive | inactive | – | – | inactive | inactive | – | – | inactive | inactive | – | –
C=C1C(=O)O[C@@H]2[C@H]3O[C@]3(C)CCC=C(C)CC[C@@H]12 | – | – | – | – | inactive | inactive | – | 11.2 µM (active) | – | – | – | – | 11.2 µM (active) | – | – | inactive | inactive | 10 µM (active)
COc1cc([C@@H]2c3cc4c(cc3[C@H](O)C3COC(=O)[C@@H]32)OCO4)cc(OC)c1OC (some centres undefined) | – | – | – | – | inactive | inactive | – | – | – | – | – | – | – | inactive | inactive | inactive | inactive | –
[N-]=[N+]=Nc1ccc(C(=O)CSC[C@H](NC(=O)CC[C@H](N)C(=O)O)C(=O)NCC(=O)O)cc1 | – | – | – | – | 20 µM (active) | inactive | – | inactive | – | inactive | inactive | inactive | inactive | – | – | – | 28.2 µM (active) | –

From PubChem BioAssay (NCATS)
